Measurements reported in PubChem BioAssay AID1159580 (chemical genetic matrix, 2015).
Values joined by “and” are separate entries in the source; they are usually repeats but may differ in a detail not shown here. Equal values may be shown once. In all, about 5,500 compounds went through this assay and about 2,000 (36%) were called active. About 18% were inconclusive and are not listed. Cut-off read from the data, not from the text of the source: active = normalized growth mostly below about 0.91 (no sharp cut-off); inconclusive = no clear call, values can overlap the other calls; inactive = mostly above about 0.92. Some of the results follow. Some structures have more than one record in an assay (separate samples or runs), and their calls can disagree.

Assay: chemical genetic growth profiling, strain panel (AID 1159580);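 note: tested at 20 µM; growth read once vehicle control cultures reached saturation at 30 °C; 1 = growth at the plate median or of vehicle wells; lower values mean less growth of the strain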
Settings: growth OD

Measured: normalized growth

CCN(CC)CCCC(C)Nc1c2ccc(Cl)cc2nc2ccc(OC)cc12 (stereo unspecified)
active: S. cerevisiae deletion strains, locus YJR075W, strain HOC1, stronger effect = lower value 0.813 | S. cerevisiae deletion strains, locus YKL009W, strain mrt4, stronger effect = lower value 0.863 | S. cerevisiae deletion strains, locus YKL085W, strain MDH1 (second series), stronger effect = lower value 0.93 | S. cerevisiae deletion strains, locus YKL085W, strain MDH1, stronger effect = lower value 0.93 | S. cerevisiae deletion strains, locus YKL190W, strain CNB1, stronger effect = lower value 0.79 | S. cerevisiae deletion strains, locus YKR001C, strain vps1, stronger effect = lower value 0.616 | S. cerevisiae deletion strains, locus YLL001W, strain dnm1, stronger effect = lower value 0.902 | S. cerevisiae deletion strains, locus YLR058C, strain SHM2, stronger effect = lower value 0.524 | S. cerevisiae deletion strains, locus YLR102C, strain apc9, stronger effect = lower value 0.855 | S. cerevisiae deletion strains, locus YLR113W, strain HOG1, stronger effect = lower value 0.741 | S. cerevisiae deletion strains, locus YLR268W, strain sec22, stronger effect = lower value 0.717 | S. cerevisiae deletion strains, locus YLR330W, strain CHS5, stronger effect = lower value 0.883 | S. cerevisiae deletion strains, locus YLR342W, strain FKS1 (second series), stronger effect = lower value 0.632 | S. cerevisiae deletion strains, locus YML032C, strain rad52, stronger effect = lower value 0.544 | S. cerevisiae deletion strains, locus YML124C, strain tub3, stronger effect = lower value 0.858 | S. cerevisiae deletion strains, locus YMR223W, strain ubp8, stronger effect = lower value 0.508 | S. cerevisiae deletion strains, locus YNL067W, strain RPL9B, stronger effect = lower value 0.703 | S. cerevisiae deletion strains, locus YNL153C, strain GIM3, stronger effect = lower value 0.819 | S. cerevisiae deletion strains, locus YNL183C, strain NPR1, stronger effect = lower value 0.644 | S. cerevisiae deletion strains, locus YNL233W, strain BNI4, stronger effect = lower value 0.756 | S. cerevisiae deletion strains, locus YNL307C, strain MCK1, stronger effect = lower value 0.622 | S. cerevisiae deletion strains, locus YNL322C, strain KRE1, stronger effect = lower value 0.794 | S. cerevisiae deletion strains, locus YNR052C, strain pop2, stronger effect = lower value 0.821 | S. cerevisiae deletion strains, locus YOL012C, strain htz1 2.88 [resistant] | S. cerevisiae deletion strains, locus YOL147C, strain pex11, stronger effect = lower value 0.6 | S. cerevisiae deletion strains, locus YOR061W, strain CKA2, stronger effect = lower value 0.71 | S. cerevisiae deletion strains, locus YOR069W, strain VPS5, stronger effect = lower value 0.848 | S. cerevisiae deletion strains, locus YOR144C, strain elg1, stronger effect = lower value 0.776 | S. cerevisiae deletion strains, locus YOR184W, strain ser1, stronger effect = lower value 0.59 | S. cerevisiae deletion strains, locus YOR231W, strain MKK1, stronger effect = lower value 0.686 | S. cerevisiae deletion strains, locus YOR290C, strain snf2, stronger effect = lower value 0.8 | S. cerevisiae deletion strains, locus YOR316C, strain cot1, stronger effect = lower value 0.751 | S. cerevisiae deletion strains, locus YPL055C, strain LGE1, stronger effect = lower value 0.746 | S. cerevisiae deletion strains, locus YPL241C, strain CIN2, stronger effect = lower value 0.914 | S. cerevisiae deletion strains, locus YPL256C, strain CLN2, stronger effect = lower value 0.797 | S. cerevisiae deletion strains, locus YPR167C, strain met16, stronger effect = lower value 0.866 | S. cerevisiae deletion strains, strain wtn01, stronger effect = lower value 0.665 | S. cerevisiae strains, strain wild type, stronger effect = lower value 0.755
inactive: S. cerevisiae deletion strains, locus YKL068W, stronger effect = lower value 1 | S. cerevisiae deletion strains, locus YKL160W, strain elf1, stronger effect = lower value 0.931 | S. cerevisiae deletion strains, locus YKR026C, strain gcn3, stronger effect = lower value 1.04 | S. cerevisiae deletion strains, locus YKR091W, strain srl3, stronger effect = lower value 1.02 | S. cerevisiae deletion strains, locus YLL026W, stronger effect = lower value 1.02 | S. cerevisiae deletion strains, locus YLL041C, strain sdh2, stronger effect = lower value 1.03 | S. cerevisiae deletion strains, locus YLR027C, strain aat2, stronger effect = lower value 0.964 | S. cerevisiae deletion strains, locus YLR039C, strain RIC1, stronger effect = lower value 0.949 | S. cerevisiae deletion strains, locus YLR221C, strain rsa3, stronger effect = lower value 0.993 | S. cerevisiae deletion strains, locus YLR258W, strain gsy2, stronger effect = lower value 0.954 | S. cerevisiae deletion strains, locus YLR262C, strain YPT6 (second series), stronger effect = lower value 0.992 | S. cerevisiae deletion strains, locus YLR262C, strain YPT6, stronger effect = lower value 0.945 | S. cerevisiae deletion strains, locus YLR320W, strain mms22, stronger effect = lower value 0.973 | S. cerevisiae deletion strains, locus YLR342W, strain FKS1, stronger effect = lower value 1.01 | S. cerevisiae deletion strains, locus YLR357W, strain rsc2, stronger effect = lower value 1.07 | S. cerevisiae deletion strains, locus YLR370C, strain arc18, stronger effect = lower value 0.955 | S. cerevisiae deletion strains, locus YLR371W, strain rom2, stronger effect = lower value 0.93 | S. cerevisiae deletion strains, locus YLR384C, strain iki3, stronger effect = lower value 1.04 | S. cerevisiae deletion strains, locus YLR418C, strain cdc73, stronger effect = lower value 0.959 | S. cerevisiae deletion strains, locus YML016C, strain PPZ1, stronger effect = lower value 1.01 | S. cerevisiae deletion strains, locus YML120C, strain ndi1, stronger effect = lower value 0.995 | S. cerevisiae deletion strains, locus YMR058W, strain fet3, stronger effect = lower value 0.961 | S. cerevisiae deletion strains, locus YMR078C, strain ctf18, stronger effect = lower value 0.954 | S. cerevisiae deletion strains, locus YMR125W, strain sto1, stronger effect = lower value 0.989 | S. cerevisiae deletion strains, locus YMR129W, stronger effect = lower value 1.04 | S. cerevisiae deletion strains, locus YMR205C, strain PFK2, stronger effect = lower value 0.973 | S. cerevisiae deletion strains, locus YMR231W, strain pep5, stronger effect = lower value 1.02 | S. cerevisiae deletion strains, locus YMR263W, strain SAP30, stronger effect = lower value 0.948 and 0.979 | S. cerevisiae deletion strains, locus YMR307W, strain GAS1, stronger effect = lower value 1.15 and 0.985 | S. cerevisiae deletion strains, locus YNL071W, strain lat1, stronger effect = lower value 1.02 | S. cerevisiae deletion strains, locus YNL175C, strain NOP13, stronger effect = lower value 0.992 | S. cerevisiae deletion strains, locus YNL197C, strain WHI3, stronger effect = lower value 1 | S. cerevisiae deletion strains, locus YNL209W, strain ssb2, stronger effect = lower value 0.985 | S. cerevisiae deletion strains, locus YNL224C, strain SQS1, stronger effect = lower value 0.959 | S. cerevisiae deletion strains, locus YNL248C, strain rpa49, stronger effect = lower value 1.01 | S. cerevisiae deletion strains, locus YNL250W, strain rad50, stronger effect = lower value 0.952 | S. cerevisiae deletion strains, locus YNL271C, strain bni1, stronger effect = lower value 1.02 | S. cerevisiae deletion strains, locus YNL298W, strain CLA4, stronger effect = lower value 1 | S. cerevisiae deletion strains, locus YNL322C, strain KRE1 (second series), stronger effect = lower value 1.01 | S. cerevisiae deletion strains, locus YNR049C, strain mso1, stronger effect = lower value 1.04 | S. cerevisiae deletion strains, locus YOL006C, strain TOP1, stronger effect = lower value 0.847 | S. cerevisiae deletion strains, locus YOR001W, strain rrp6, stronger effect = lower value 0.966 | S. cerevisiae deletion strains, locus YOR070C, strain gyp1, stronger effect = lower value 0.985 | S. cerevisiae deletion strains, locus YOR080W, strain dia2, stronger effect = lower value 1.03 | S. cerevisiae deletion strains, locus YOR083W, strain WHI5 (second series), stronger effect = lower value 0.955 | S. cerevisiae deletion strains, locus YOR083W, strain WHI5, stronger effect = lower value 0.97 | S. cerevisiae deletion strains, locus YOR106W, strain vam3, stronger effect = lower value 0.916 | S. cerevisiae deletion strains, locus YOR136W, strain idh2, stronger effect = lower value 0.928 | S. cerevisiae deletion strains, locus YOR265W, strain rbl2, stronger effect = lower value 1.02 | S. cerevisiae deletion strains, locus YOR270C, strain vph1, stronger effect = lower value 0.996 | S. cerevisiae deletion strains, locus YPL051W, strain arl3, stronger effect = lower value 0.961 | S. cerevisiae deletion strains, locus YPL078C, strain atp4, stronger effect = lower value 0.936 | S. cerevisiae deletion strains, locus YPL106C, strain sse1, stronger effect = lower value 0.984 | S. cerevisiae deletion strains, locus YPL240C, strain hsp82, stronger effect = lower value 0.998 | S. cerevisiae deletion strains, locus YPR119W, strain clb2, stronger effect = lower value 0.946 | S. cerevisiae deletion strains, locus YPR141C, strain kar3, stronger effect = lower value 1.04 | S. cerevisiae deletion strains, locus YPR163C, strain tif3, stronger effect = lower value 1.02
0.743 (active) and 0.988 (inactive): S. cerevisiae deletion strains, locus YNL128W, strain TEP1, stronger effect = lower value
